The panel holds about 83,000 compounds, 20% with a hit somewhere; the sample as a whole holds those more often.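 Cells were grown in 96-well plates and exposed to the test compound at a single concentration for 48 hours; results are reported as percent growth, with values below 10 considered active.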 A number with no mark means an inactive call. The source made the active and inactive calls.

Among the test systems are NCI-H23 lung; NCI-H322M lung; HOP-62 NSCLC; HOP-92 NSCLC; NCI-H522 lung; A549/ATCC NSCLC; 786-0 renal; COLO 205 colon; DU-145 prostate; K-562 leukemia; MALME-3M melanoma; MDA-MB-231 breast; RXF 393 renal; SF-268 CNS; SF-539 CNS; UACC-257 melanoma; M14 melanoma; NCI-H460 lung; SF-295 CNS.
Assay in all cases: NCI-60 one-dose screen, 48 h (100 = growth as untreated, 0 = no growth, -100 = all killed)
Holding throughout (details): 10 µM unless noted

Consider `OCC12CCCC(CO)(COC1)C2O` (centres undefined), for which the growth with NCI-H23 lung was 97%; in the assay with NCI-H322M lung it was 115%; in the assay with HOP-62 NSCLC, 106%; with HOP-92 NSCLC, 30.9%; in the assay on NCI-H522 lung, 111%; with A549/ATCC NSCLC it was 101%. Also, the growth with 786-0 renal was 112%; in the assay on COLO 205 colon, 107%; with DU-145 prostate it was 127%; in the assay on K-562 leukemia, 120%; in the assay on MALME-3M melanoma it was 114%; in the assay on MDA-MB-231 breast, 94.3%. The growth was 121% in the assay with RXF 393 renal; 113% with SF-268 CNS; 105% in the assay on SF-539 CNS; 100% in the assay with UACC-257 melanoma; 97.6% in the assay with M14 melanoma.

Consider `CN1CCN(CC#CCn2c3c(c4ccccc42)C[C@]2(C)[C@H]4CC[C@@H]5[C@H]6[C@H]7OC(=O)[C@@]6(CCC7(C)C)CC[C@@]5(C)[C@]4(C)CC[C@H]2C3(C)C)CC1`, for which the growth is 92.7% in the assay with NCI-H23 lung; 106% in the assay with NCI-H322M lung; 95.2% in the assay on HOP-62 NSCLC; 98.6% in the assay on NCI-H460 lung; 67.4% with HOP-92 NSCLC; 102% with NCI-H522 lung. Besides, the growth in the assay on A549/ATCC NSCLC was 58.6%; in the assay on 786-0 renal it was 107%; with COLO 205 colon, 108%; in the assay with DU-145 prostate it was 35.4%; in the assay with K-562 leukemia, 12.7%; with MALME-3M melanoma, 113%. Also, the growth in the assay on MDA-MB-231 breast was 42.7%; in the assay on RXF 393 renal, 67.1%; in the assay with SF-268 CNS it was 92.9%; with SF-295 CNS, 104%; with SF-539 CNS it was 89.1%; in the assay with UACC-257 melanoma it was 109%. Besides, the growth with M14 melanoma was 80.9%.

As for `Cc1ccc(S(=O)(=O)Nc2ccc(-c3cc(-c4cccc(F)c4)c(C#N)c(N)n3)cc2)cc1`, the growth in the assay on NCI-H23 lung is 55.3%; in the assay with NCI-H322M lung, 72.2%; in the assay on HOP-62 NSCLC it was 53.1%; with NCI-H460 lung, 93.3%; with HOP-92 NSCLC, -39.3% (active); with NCI-H522 lung, -71.4% (active). The growth in the assay on A549/ATCC NSCLC is 33%; with 786-0 renal, 13.4%; in the assay on COLO 205 colon, 23.9%; in the assay on DU-145 prostate, 49.4%; with K-562 leukemia, 2.53% (active); with MALME-3M melanoma it was 44.4%. For the same compound, the growth in the assay with MDA-MB-231 breast was 20.6%; in the assay on RXF 393 renal, -18.2% (active); with SF-268 CNS, 47%; in the assay on SF-295 CNS it was 78.9%; with SF-539 CNS, 24%; with UACC-257 melanoma it was 41.9%. Further, in the assay on M14 melanoma, the growth is -8.83% (active).

With `COc1cc(/C=C2\C(=O)N(CC(O)COc3cc(O)c4c(=O)cc(-c5ccccc5)oc4c3)c3ccccc32)cc(OC)c1O` (centres undefined), the growth was 88.8% in the assay on NCI-H23 lung; 96.5% in the assay on NCI-H322M lung; 87.9% in the assay with HOP-62 NSCLC; 85% in the assay on NCI-H460 lung; 82.4% with HOP-92 NSCLC; 64.1% in the assay on NCI-H522 lung. Moreover, the growth is 95.4% with A549/ATCC NSCLC; 98% in the assay on 786-0 renal; 113% with COLO 205 colon; 85.6% with DU-145 prostate; 71.4% with K-562 leukemia; 99.1% in the assay on MALME-3M melanoma. For the same compound, the growth in the assay on MDA-MB-231 breast is 84.6%; in the assay with RXF 393 renal, 101%; in the assay with SF-268 CNS it was 80%; with SF-295 CNS, 95.1%; with SF-539 CNS it was 88.1%; in the assay on UACC-257 melanoma, 110%. The growth in the assay with M14 melanoma was 88.7%.

For `O=C1c2cc3c(cc2-c2c1c1ccc(F)cc1c(=O)n2CCCN1CCOCC1)OCO3`, the growth in the assay with NCI-H23 lung is 40.6%; in the assay with NCI-H322M lung, 79.8%; with HOP-62 NSCLC, 18.9%; in the assay on NCI-H460 lung, 14.1%; in the assay on HOP-92 NSCLC, 68.4%; in the assay with NCI-H522 lung it was 25.5%. Besides, the growth is 33.8% in the assay on A549/ATCC NSCLC; 24.1% in the assay on 786-0 renal; 55.1% in the assay on COLO 205 colon; 28.4% in the assay on DU-145 prostate; 41.6% with K-562 leukemia; 101% in the assay with MALME-3M melanoma. Besides, the growth with MDA-MB-231 breast was 105%; in the assay with RXF 393 renal, 70.6%; with SF-268 CNS, 43.3%; in the assay on SF-295 CNS, 21.7%; with SF-539 CNS, 11.2%; in the assay with UACC-257 melanoma, 62.7%. Further, the growth with M14 melanoma is 23.2%.

For the compound `COC(=O)[C@]12CC[C@@H](C)[C@H](C)[C@@H]1C1=CC[C@@H]3[C@@](C)(CC#N)C4=C(C[C@@]3(C)[C@]1(C)CC2)OC[C@]4(C)C=O`, the growth in the assay with NCI-H23 lung was -10.1% (active); in the assay with NCI-H322M lung, 10.4%; in the assay on HOP-62 NSCLC it was -23.6% (active); in the assay with NCI-H460 lung, -57.1% (active); in the assay on HOP-92 NSCLC it was 2.68% (active); with NCI-H522 lung, -6.43% (active). In addition, the growth was -73.6% (active) in the assay on A549/ATCC NSCLC; -19.3% (active) with 786-0 renal; -94% (active) in the assay with COLO 205 colon; 5.07% (active) in the assay on DU-145 prostate; 5.97% (active) with K-562 leukemia; -16.9% (active) with MALME-3M melanoma. In addition, the growth was -8.99% (active) in the assay with MDA-MB-231 breast; -85.1% (active) in the assay with RXF 393 renal; 3.69% (active) with SF-268 CNS; -30.6% (active) in the assay on SF-295 CNS; -38.4% (active) in the assay with SF-539 CNS; -1.53% (active) in the assay on M14 melanoma.

Consider `COc1ccc2nc(-c3c(-c4ccccc4)nc4ncccn34)[nH]c2c1`, for which the growth was 105% in the assay with NCI-H23 lung; 105% in the assay on NCI-H322M lung; 108% in the assay on HOP-62 NSCLC; 106% with NCI-H460 lung; 111% in the assay with HOP-92 NSCLC; 88.7% with NCI-H522 lung. The growth in the assay with A549/ATCC NSCLC was 97.8%; in the assay with 786-0 renal, 103%; with COLO 205 colon, 108%; with DU-145 prostate it was 115%; in the assay with K-562 leukemia, 101%; in the assay on MALME-3M melanoma it was 112%. Besides, the growth in the assay with MDA-MB-231 breast was 99.3%; with RXF 393 renal, 104%; with SF-268 CNS, 109%; with SF-539 CNS it was 100%; in the assay on UACC-257 melanoma, 105%; with M14 melanoma, 107%.

For the compound `N#CCCCCCn1c2ccccc2c2c3[nH]c(=O)[nH]c(=O)c3c3c4ccccc4n(CCCCCC#N)c3c21`, the growth is 55.6% with NCI-H23 lung; 42.5% in the assay on NCI-H322M lung; 15.8% with HOP-62 NSCLC; 34.9% in the assay with NCI-H460 lung; 19.2% in the assay on HOP-92 NSCLC; 44.9% in the assay on NCI-H522 lung. Also, the growth in the assay on A549/ATCC NSCLC was 73.7%; in the assay with 786-0 renal, 0.172% (active); in the assay with COLO 205 colon, 71.6%; in the assay on DU-145 prostate, 54.7%; with MALME-3M melanoma, 33.7%; in the assay on MDA-MB-231 breast it was -7.94% (active). Besides, the growth is 41.4% in the assay on RXF 393 renal; 19.6% in the assay on SF-268 CNS; 43.7% in the assay with SF-295 CNS; -0.187% (active) in the assay on SF-539 CNS; 66.8% with M14 melanoma.

`O=C(O)c1cccc2c1C(=O)N(c1ccc3c(c1)Cc1ccccc1-3)C2=O`: the growth was 122% with NCI-H23 lung; 111% in the assay with NCI-H322M lung; 112% with HOP-62 NSCLC; 117% in the assay on NCI-H460 lung; 109% in the assay with HOP-92 NSCLC; 92.3% in the assay on NCI-H522 lung. Moreover, the growth is 98.6% in the assay with A549/ATCC NSCLC; 107% in the assay with 786-0 renal; 121% in the assay with COLO 205 colon; 116% in the assay with DU-145 prostate; 105% with K-562 leukemia; 113% in the assay with MDA-MB-231 breast. For the same compound, the growth in the assay with RXF 393 renal was 110%; in the assay with SF-268 CNS it was 117%; in the assay on SF-295 CNS it was 121%; in the assay with SF-539 CNS it was 110%; with UACC-257 melanoma it was 109%; with M14 melanoma, 119%.

These data come from PubChem BioAssay (NCI).
